Data published in PubChem BioAssay (NCATS).
Where “and” joins values, the source holds several entries; their conditions need not be identical. Equal entries are not always repeated. Inconclusive results are not listed. Calls of active or inactive are those of the source. Unless noted, calls follow the shape of the dose curve; as a rule, active = well fitted curve in either direction with a large enough effect (not every such curve was filed as active); inconclusive = small, poorly fitted or top-dose-only effect, or another doubt; inactive = flat fitted curve, though single readings scatter.

Key:
[1] = AP1 Signaling Pathway (AID 357); conditions: ME-180 AP-1-bla reporter, EGF-induced, beta-lactamase ratio, 5 h;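 also: ME-180 reporter cells stimulated with EGF at its EC50 level; % is scaled to controls: 0 for no effect and ±100 for the full control effect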
In short: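 In this screen, ME-180 cells in Opti-MEM with 0.5% dialyzed FBS received EC50 EGF and compound titrations for 5 h. AP-1 reporter beta-lactamase was detected via CCF4 ratio, giving AC50 for positive and negative modulators.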

[2] = target: Cytochrome P450 1A2 (Homo sapiens) (UniProt P05177); experiment: p450-cyp1a2 (AID 410; calls by dose curve; also: potency is read from the fitted curve at half-maximal effect;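 as to activity change, negative = inhibition: -100% = full effect of reference inhibitor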); conditions: recombinant CYP1A2, luciferin-ME demethylation, luminescence; series mostly up to 25.6 µM
In short: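 20nM CYP1A2 with 100uM Luciferin-ME (at Km) in 100mM KPO4; compound preincubated 10 min, NADPH regeneration added, 60 min at room temperature. Luciferin quantified by luminescence after detection reagent; normalized to 57 uM furafylline.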

[3] = NFAT Signaling Pathway (AID 444); conditions: Jurkat NFAT-bla M1, carbachol, beta-lactamase ratio, 5 h;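 also: carbachol stimulus at about its EC50 of 1 µM final; % is scaled to controls: 0 for no effect and ±100 for the full control effect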
In short: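 Read-out: CCF4 FRET ratio (460 nm/530 nm) after 1 h RT dye loading, used for %activity and AC50 from titration series. Cells: Jurkat NFAT-β-lactamase/M1 line, treated with compound plus 1 uM carbachol for 5 h, 37 °C.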

[4] = Stat Signaling Pathway (AID 446); conditions: ME-180 SIE beta-lactamase reporter, IL-6 stimulated, 5 h;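 also: ME-180 cervical cancer cells given 40 pM IL-6 alongside compound; SIE-controlled beta-lactamase reporter measured as 460/530 nm FRET emission ratio; % is scaled to controls: 0 for no effect and ±100 for the full control effect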
In short: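 Reporter line: ME-180 cervical carcinoma, SIE-beta-lactamase. Treatment: compound with 40 pM IL-6, 5 hrs, 37 C, in low-serum OPTI-MEM with 10 mM HEPES pH 7.3. Detection: 460/530 nm fluorescence.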

[5] = target: Glucocorticoid receptor (Homo sapiens) (UniProt P04150); experiment: GR-GFP Redistribution (AID 450;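 active = compounds whose dose series gives a full or clear partial fitted curve of increased nuclear translocation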; also: potency is read from the fitted curve at half-maximal effect); conditions: U2OS GR-GFP nuclear translocation, laser cytometry, 2 h
[6] = target: Glucocorticoid receptor (Homo sapiens) (UniProt P04150); experiment: GR-EFC Redistribution (AID 451; calls by dose curve; also: potency is read from the fitted curve at half-maximal effect); conditions: CHO-K1 GR-EFC translocation, beta-gal luminescence, 2 h
In short: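 Translocation of GR-ED fusion to nuclear EA restores b-gal, read by luminescence after 1 h room-temperature detection. Engineered CHO-K1 biosensor cells, 1,000/well, exposed 2 h at 37 C to titrations up to 46 uM final.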

[7] = target: Mitogen-activated protein kinase 10 (Mus musculus) (UniProt Q61831); experiment: JNK3 AlphaScreen Assay (AID 530); conditions: JNK3 lysate, c-Jun phosphorylation; series mostly up to 25.6 µM;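 also: kinase came from lysate of stimulated human HepG2 cells; signal reports phosphorylation of biotinylated GST-cJun 1-79 at Ser73 with 10 µM ATP; % is scaled to controls: 0 for no effect and ±100 for the full control effect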
In short: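 Compound titrations were preincubated 15 minutes at room temperature with substrate, antibody and pre-activated JNK3-containing HepG2 lysate. Reactions were started with 10 uM ATP and stopped with EDTA-containing bead buffer for AlphaScreen detection.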

[8] = target: Lysosomal acid glucosylceramidase (Homo sapiens) (UniProt P04062); experiment: Glucocerebrosidase-p2 (AID 348; in the data active = potency below about 10 µM; also: potency is read from the fitted curve at half-maximal effect); conditions: purified GBA, blue fluorogenic substrate, 40 min
In short: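 Compounds titrated from 0.6 nM upwards against 0.2 nM enzyme in pH 5.9 citric acid/KH2PO4, taurocholate, tween-20; blue fluorogenic substrate 80 uM, 40 min room temperature, stopped and read Ex 365/Em 440 for AC50.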

[9] = Cell Viability - Jurkat (AID 426;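 active = dose-dependent loss of cell ATP signal giving a full or clear fitted curve, ranked by lower potency value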; also: potency is read from the fitted curve at half-maximal effect); conditions: qHTS
In short: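 Jurkat (Clone E6-1) cells, 5000/well in complete medium, exposed to compounds for 40 hr at 37C; intracellular ATP measured by CellTiter-Glo luminescence after 20 min at room temperature. AC50 from Hill fits.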

[10] = Cell Viability - MRC5 (AID 434; calls by dose curve;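 also: potency is read from the fitted curve at half-maximal effect; potency reflects cytotoxicity seen as loss of intracellular ATP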); conditions: MRC5 lung fibroblast viability, qHTS
In short: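 qHTS cytotoxicity in human lung fibroblast MRC5 cells; 40 hr treatment, 37 °C; cellular ATP by luciferase luminescence; DMSO = 0%, 100 uM tamoxifen = 100% inhibition; Hill-fit AC50.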

[11] = Cell Viability - SK-N-SH (AID 435; calls by dose curve;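 also: potency is read from the fitted curve at half-maximal effect; compound exposure lasted 40 h at 37 °C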); conditions: SK-N-SH neuroblastoma cell viability qHTS
In short: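 SK-N-SH human neuroblastoma cells (1500/well) were exposed to compounds in complete medium for 40 h at 37 °C, and intracellular ATP was then measured by CellTiter-Glo luminescence. AC50 was taken from Hill fits, normalized to DMSO and 100 uM tamoxifen.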

[12] = Cell Viability - N2a (AID 540; active = well fitted curve in the direction sought with a large enough effect; an effect the other way counts as inactive or inconclusive;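 also: plate controls were DMSO alone for no effect and tamoxifen control for full effect; nearly all actives have a fitted effect of over 45% in size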); conditions: N2a mouse neuroblastoma cell viability; activity change, negative = cytotoxicity: at 92.2 µM (top of the series)
In short: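 Mouse neuroblastoma N2a cells, 1500/well, exposed to compounds 40 h at 37 °C in complete medium. Viability measured as cellular ATP by CellTiter-Glo luminescence; AC50 from Hill fits of concentration-response.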

[13] = Cell Viability - NIH 3T3 (AID 541; active = well fitted curve in the direction sought with a large enough effect; an effect the other way counts as inactive or inconclusive;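 also: plate controls were DMSO alone for no effect and tamoxifen positive control for full effect; nearly all actives have a fitted effect of over 25% in size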); conditions: NIH 3T3 cell viability, qHTS; activity change, negative = cytotoxicity: at 92.2 µM (top of the series)
In short: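 Mouse NIH 3T3 fibroblasts, 1000 cells/well, rested 5 hr at 37 °C, then exposed to compound for 40 hr at 37 °C in complete medium. Viability read as intracellular ATP by CellTiter-Glo luminescence; AC50 from Hill-equation fits of concentration-response data.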

[14] = Cell Viability - HUV-EC-C (AID 542; active = well fitted curve in the direction sought with a large enough effect; an effect the other way counts as inactive or inconclusive; also: % is scaled to controls: 0 for no effect and ±100 for the full control effect; nearly all actives have a fitted effect of over 35% in size); conditions: HUV-EC-C endothelial cell viability, qHTS; series mostly up to 92.2 µM
In short: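 HUV-EC-C human vascular endothelial cells, 1000/well, exposed to compound for 40 hr at 37 °C in complete medium. Intracellular ATP was read by CellTiter-Glo luminescence. AC50 came from Hill-equation fits of concentration-response data.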

[15] = Cell Viability - SH-SY5Y (AID 544; active = well fitted curve in the direction sought with a large enough effect; an effect the other way counts as inactive or inconclusive;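 also: 0% = DMSO alone and -100% = 100 µM tamoxifen; nearly all actives have a fitted effect of over 55% in size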); conditions: SH-SY5Y neuroblastoma cell viability; viability change, negative = cytotoxic: at 92.2 µM (top of the series)
In short: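 SH-SY5Y human neuroblastoma cells (1500/well) incubated 5 h, then compound-treated 40 h at 37 °C in complete medium. Viability read as intracellular ATP by CellTiter-Glo luminescence after 20 min; AC50 from Hill-equation fits of qHTS concentration-response.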

[16] = Cell Viability - Renal Proximal Tubule (AID 545; active = well fitted curve in the direction sought with a large enough effect; an effect the other way counts as inactive or inconclusive;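 also: 0% = DMSO only and -100% = 100 µM tamoxifen; nearly all actives have a fitted effect of over 40% in size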); conditions: renal proximal tubule cells viability, primary cells of rat origin; activity change, negative = cytotoxicity: at 91.7 µM (top of the series)
In short: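 Primary rat renal proximal tubule cells (1000/well) were treated with compounds for 40 hr at 37 °C in complete medium. Intracellular ATP was measured by CellTiter-Glo luminescence, and AC50 values came from Hill-equation fits of concentration-response data.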

Glucocorticoid receptor (Homo sapiens), sequence (P04150 whole entry, looked up, the tested form may be a part): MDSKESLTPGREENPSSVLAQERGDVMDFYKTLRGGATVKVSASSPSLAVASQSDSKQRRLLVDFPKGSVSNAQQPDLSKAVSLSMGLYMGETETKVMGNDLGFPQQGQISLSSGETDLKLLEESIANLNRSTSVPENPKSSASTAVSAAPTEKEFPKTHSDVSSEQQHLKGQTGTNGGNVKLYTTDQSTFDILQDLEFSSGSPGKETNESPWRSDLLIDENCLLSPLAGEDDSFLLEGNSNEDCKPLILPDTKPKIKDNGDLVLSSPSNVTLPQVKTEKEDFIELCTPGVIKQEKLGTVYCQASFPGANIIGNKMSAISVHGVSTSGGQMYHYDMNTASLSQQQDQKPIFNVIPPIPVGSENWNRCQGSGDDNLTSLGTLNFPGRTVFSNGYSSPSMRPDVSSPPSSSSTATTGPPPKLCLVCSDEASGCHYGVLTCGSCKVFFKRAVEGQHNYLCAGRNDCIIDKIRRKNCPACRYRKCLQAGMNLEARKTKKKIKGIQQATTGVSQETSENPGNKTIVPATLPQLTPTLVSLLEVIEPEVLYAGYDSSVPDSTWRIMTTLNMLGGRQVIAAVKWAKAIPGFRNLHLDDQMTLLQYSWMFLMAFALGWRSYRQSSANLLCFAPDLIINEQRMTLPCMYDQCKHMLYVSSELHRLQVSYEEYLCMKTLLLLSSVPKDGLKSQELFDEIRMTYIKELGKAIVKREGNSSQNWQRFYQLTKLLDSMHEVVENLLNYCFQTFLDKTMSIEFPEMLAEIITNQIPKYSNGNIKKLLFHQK
Cytochrome P450 1A2 (Homo sapiens), sequence (P05177 whole entry, looked up): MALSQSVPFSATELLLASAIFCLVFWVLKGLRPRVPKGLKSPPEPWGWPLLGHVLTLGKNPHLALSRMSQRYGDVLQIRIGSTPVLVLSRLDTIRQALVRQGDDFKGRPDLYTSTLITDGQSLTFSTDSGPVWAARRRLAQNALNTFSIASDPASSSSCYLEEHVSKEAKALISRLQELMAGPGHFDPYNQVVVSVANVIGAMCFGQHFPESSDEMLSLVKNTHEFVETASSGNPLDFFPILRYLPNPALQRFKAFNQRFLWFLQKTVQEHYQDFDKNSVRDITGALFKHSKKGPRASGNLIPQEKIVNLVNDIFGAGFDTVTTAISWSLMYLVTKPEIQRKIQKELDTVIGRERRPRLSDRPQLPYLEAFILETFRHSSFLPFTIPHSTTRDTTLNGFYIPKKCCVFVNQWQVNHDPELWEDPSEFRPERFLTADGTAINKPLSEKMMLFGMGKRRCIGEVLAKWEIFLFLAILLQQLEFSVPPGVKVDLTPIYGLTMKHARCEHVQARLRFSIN
Lysosomal acid glucosylceramidase (Homo sapiens), sequence (P04062 whole entry, looked up): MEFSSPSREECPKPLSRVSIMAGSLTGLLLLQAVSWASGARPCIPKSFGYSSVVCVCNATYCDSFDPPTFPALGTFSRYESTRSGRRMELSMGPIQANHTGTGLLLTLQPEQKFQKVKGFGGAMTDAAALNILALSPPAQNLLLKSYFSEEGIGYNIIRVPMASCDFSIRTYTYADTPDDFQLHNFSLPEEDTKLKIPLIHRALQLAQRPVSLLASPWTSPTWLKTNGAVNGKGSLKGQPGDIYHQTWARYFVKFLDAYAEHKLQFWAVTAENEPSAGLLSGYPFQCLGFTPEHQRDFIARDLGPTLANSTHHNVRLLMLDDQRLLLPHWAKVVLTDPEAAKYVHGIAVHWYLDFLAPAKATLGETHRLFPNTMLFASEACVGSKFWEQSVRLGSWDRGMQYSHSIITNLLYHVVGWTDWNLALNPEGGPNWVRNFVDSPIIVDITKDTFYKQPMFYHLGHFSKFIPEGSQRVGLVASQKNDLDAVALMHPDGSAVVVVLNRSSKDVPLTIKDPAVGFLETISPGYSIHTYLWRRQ

CCCCOc1cc(C(=O)NCCN(CC)CC)c2ccccc2n1
inactive: activity change, negative = inhibition ([1]; at 17.2 µM (top of the series)) 13.7% and 13.1% and 14.9% | activity change, negative = inhibition ([3]; at 17.2 µM (top of the series)) 3.91% and -0.708% and -6.28% | activity, negative = inhibition ([4]; at 17.2 µM (top of the series)) 0.235% and -1.92% and -8.41% | Potency [5] > 20.6 µM | Potency [6] > 20.6 µM | outcome [7]
active: Potency [2] 5.01 µM

O=C(CCCN1CCC(O)(c2ccc(Br)cc2)CC1)c1ccc(F)cc1
inactive: activity change, negative = inhibition ([1]; at 17.2 µM (top of the series)) 13.1% | activity change, negative = inhibition ([3]; at 17.2 µM (top of the series)) -24.7% | activity, negative = inhibition ([4]; at 17.2 µM (top of the series)) 1.5% | Potency [5] > 20.6 µM | Potency [6] > 20.6 µM | outcome [7]
active: Potency [2] 5.01 µM

C[C@H](O)C(=O)Nc1c(I)c(C(=O)NC(CO)CO)c(I)c(C(=O)NC(CO)CO)c1I
inactive: activity change, negative = inhibition ([1]; at 17.2 µM (top of the series)) 11.2% | Potency [2] | activity change, negative = inhibition ([3]; at 17.2 µM (top of the series)) 3.52% | activity, negative = inhibition ([4]; at 17.2 µM (top of the series)) -2.21% | Potency [5] > 20.6 µM | Potency [6] > 20.6 µM | outcome [7]

CC(C)NC[C@@H](O)COc1cccc2ccccc12
inactive: activity change, negative = inhibition ([1]; at 17.2 µM (top of the series)) 7.5% and 12.8% and 4.83% | activity change, negative = inhibition ([1]; at 38 µM (top of the series)) 17.5% and 11.4% | activity change, negative = inhibition ([3]; at 17.2 µM (top of the series)) 5.75% and 5.85% and -11.9% | activity change, negative = inhibition ([3]; at 38 µM (top of the series)) 4.84% and 0.806% | activity, negative = inhibition ([4]; at 17.2 µM (top of the series)) -2.8% and 2.51% and -11.2% | activity, negative = inhibition ([4]; at 38 µM (top of the series)) 8.52% and -21.7% | outcome [7]

OC(CCN1CCCCC1)(c1ccccc1)c1ccccc1
inactive: Potency [8] > 11.4 µM | activity change, negative = inhibition ([1]; at 7.69 µM (top of the series)) -3.31% | activity change, negative = inhibition ([1]; at 17.2 µM (top of the series)) 7.98% and -4.16% | Potency [2] | activity, negative = inhibition ([4]; at 7.69 µM (top of the series)) -4.56% | activity, negative = inhibition ([4]; at 17.2 µM (top of the series)) 8.93% and 3.51% | outcome [7]
active: activity change, negative = inhibition ([3]; at 7.69 µM (top of the series)) -73.6% | activity change, negative = inhibition ([3]; at 17.2 µM (top of the series)) -42.4% and -77.8%

NCCc1ccn[nH]1
inactive: activity change, negative = inhibition ([1]; at 17.2 µM (top of the series)) 2.73% | Potency [2] | activity change, negative = inhibition ([3]; at 17.2 µM (top of the series)) -6.22% | activity, negative = inhibition ([4]; at 17.2 µM (top of the series)) 4.55% | Potency [5] > 20.6 µM | Potency [6] > 20.6 µM | outcome [7]

C=C(CC)C(=O)c1ccc(OCC(=O)O)c(Cl)c1Cl
active: Potency [9] 9.25 µM | Potency [11] 45.3 µM | activity change, negative = inhibition ([3]; at 17.2 µM (top of the series)) -133% | activity change, negative = cytotoxicity [12] -112% | activity change, negative = cytotoxicity [13] -86.1% | viability change, negative = cytotoxic [15] -99.4% | activity change, negative = cytotoxicity [16] -86.3%
inactive: activity change, negative = inhibition ([1]; at 17.2 µM (top of the series)) -11.1% and -7.79% | Potency [2] | Potency [10] > 92 µM | activity, negative = inhibition ([4]; at 17.2 µM (top of the series)) -17.9% | Potency [5] > 20.6 µM | Potency [6] > 20.6 µM | outcome [7] | Potency [14]

CCOc1ccc(Cc2nccc3cc(OCC)c(OCC)cc23)cc1OCC
inactive: activity change, negative = inhibition ([1]; at 17.2 µM (top of the series)) -1.91% | activity change, negative = inhibition ([3]; at 17.2 µM (top of the series)) -11.6% | activity, negative = inhibition ([4]; at 17.2 µM (top of the series)) -1.62% | Potency [5] > 20.6 µM | Potency [6] > 20.6 µM | outcome [7]
active: Potency [2] 10 µM

N[C@@H](Cc1cnc[nH]1)C(=O)O
inactive: activity change, negative = inhibition ([1]; at 38 µM (top of the series)) 2.79% | Potency [2] | activity change, negative = inhibition ([3]; at 38 µM (top of the series)) -0.542% | activity, negative = inhibition ([4]; at 38 µM (top of the series)) 27.2% | Potency [5] > 46 µM | Potency [6] > 46 µM

O=C1CCC(c2ccc(-n3ccnc3)cc2)=NN1
active: Potency [2] 0.158 µM
inactive: activity change, negative = inhibition ([1]; at 38 µM (top of the series)) 14.9% | activity change, negative = inhibition ([3]; at 38 µM (top of the series)) 3.77% | activity, negative = inhibition ([4]; at 38 µM (top of the series)) 9.57% | Potency [5] > 46 µM | Potency [6] > 46 µM | outcome [7]

Cc1cc(=O)n(-c2ccccc2)n1C
inactive: activity change, negative = inhibition ([1]; at 17.2 µM (top of the series)) 3.67% | Potency [2] | activity change, negative = inhibition ([3]; at 17.2 µM (top of the series)) -2.45% | activity, negative = inhibition ([4]; at 17.2 µM (top of the series)) 10.3% | outcome [7]

CN(C)CC/C=C1\c2ccccc2Sc2ccc(Cl)cc21
inactive: Potency [8] > 11.4 µM | activity change, negative = inhibition ([1]; at 7.69 µM (top of the series)) 20.4% | activity, negative = inhibition ([4]; at 7.69 µM (top of the series)) -3.4% | activity, negative = inhibition ([4]; at 17.2 µM (top of the series)) -6.29% | Potency [5] > 20.6 µM and > 46 µM | Potency [6] > 20.6 µM and > 9.22 µM | outcome [7]
active: Potency [2] 1.58 µM and 3.98 µM

CC(C)(C(=O)c1cccnc1)c1cccnc1
active: Potency [2] 12.6 µM
inactive: activity change, negative = inhibition ([1]; at 17.2 µM (top of the series)) 1.77% | activity change, negative = inhibition ([3]; at 17.2 µM (top of the series)) -2.38% | activity, negative = inhibition ([4]; at 17.2 µM (top of the series)) -5.5% | Potency [5] > 20.6 µM | Potency [6] > 20.6 µM | outcome [7]

C[N+]1(CCCCC[N+]2(C)CCCC2)CCCC1
inactive: activity change, negative = inhibition ([1]; at 17.2 µM (top of the series)) 5.75% | activity change, negative = inhibition ([1]; at 38 µM (top of the series)) 7.2% | activity change, negative = inhibition ([3]; at 17.2 µM (top of the series)) -12.7% | activity change, negative = inhibition ([3]; at 38 µM (top of the series)) -8.15% | activity, negative = inhibition ([4]; at 17.2 µM (top of the series)) 14.2% | activity, negative = inhibition ([4]; at 38 µM (top of the series)) 0.841% | Potency [5] > 46 µM and > 20.6 µM | Potency [6] > 46 µM and > 20.6 µM | outcome [7]
